# According to a collection of fitness landscapes (doi:10.1016/j.celrep.2020.107928):
# Over roughly 81,000 sequences, “one-hybrid fitness for binding parS DNA” has its median near -0.17; the highest 2% begin near 0.51. The full list was thinned out, with the highest values kept by preference.
# B1: Caulobacter ParB omega fusion; a variant is named by its letters at X, in order, B8GW30 (parent)
# chain: MESVVVGEPGMSEGRRGLGRGLSALLGEVDAAPAQAPGEQLGGSREAPIEILQRNPDQPRRTFREEDLEDLSNSIREKGVLQPILVRPSPDTAGEYQIVAGERAWRAAQRAGLKTVPIMVRELDDLAVLEIGIIENVQRADLNVLEEALSYKVLMEKFERTQENIAQTIGKSXSHVANXMRLLXLPDEVQSYLVSGELTAXHARAIAAAADPVALAKQIIEGGLSVRETEALARKAPNLSAGKSKGGRPPRVKDTDTQALESDLSSVLGLDVSIDHRGSTGTLTITYATLEQLDDLCNRLTRGI
# Variants of: B1
# Experiment: one-hybrid fitness for binding parS DNA (scaled: cognate 1, non-cognate 0); higher = stronger binding
# Conditions: with parS DNA site
# Method in brief: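 Caulobacter ParB libraries with four specificity codons randomised were screened by bacterial one-hybrid selection in the E. coli USO strain, using a HIS3 reporter whose site lies 19 bp from the promoter. Selection ran for 48 hours at 37°C on M9 lacking histidine, with 0.1 mM IPTG and 5 mM 3-AT. Plasmids were Illumina-sequenced before and after selection, three replicate libraries were pooled, and variants with under 10 reads were dropped. Fitness is the log change in each variant's read ratio to wild type, rescaled against the cognate and non-cognate sites.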
row,Variant,one-hybrid fitness for binding parS DNA
1,VSYR,≤ 0.2
2,NTNS,≤ 0.2
3,RPLA,≤ 0.2
4,RTLA,0.595
5,NTLA,≤ 0.2
6,RWLA,0.384
7,DTLA,≤ 0.2
8,RALA,0.612
9,RMLA,0.609
10,RCLA,0.609
11,NMLA,≤ 0.2
12,NALA,≤ 0.2
13,PNHR,≤ 0.2
14,LLEW,≤ 0.2
15,GIRG,≤ 0.2
16,DQFS,≤ 0.2
17,PYSY,≤ 0.2
18,GART,≤ 0.2
19,NSRV,≤ 0.2
20,IMIV,≤ 0.2
21,ICQC,≤ 0.2
22,RSLA,0.591
23,DHLA,≤ 0.2
24,RFLA,0.533
25,RHLA,0.533

row,Variant,one-hybrid fitness for binding parS DNA
1,RLLA,0.605
2,RELA,≤ 0.2
3,NHLA,≤ 0.2
4,DFLA,≤ 0.2
5,RDLA,≤ 0.2
6,SFLA,≤ 0.2
7,DLLA,≤ 0.2
8,RNLA,0.452
9,YYAL,≤ 0.2
10,HRNR,≤ 0.2
11,VLTI,≤ 0.2
12,QANF,≤ 0.2
13,MFMS,≤ 0.2
14,QQVT,≤ 0.2
15,TCGR,≤ 0.2
16,KIYR,≤ 0.2
17,FHCT,≤ 0.2
18,NRQF,≤ 0.2
19,THLI,≤ 0.2
20,RMEQ,≤ 0.2
21,QDTM,≤ 0.2
22,VKRS,≤ 0.2
23,HTGH,≤ 0.2
24,RADP,≤ 0.2
25,RANH,≤ 0.2

row,Variant,one-hybrid fitness for binding parS DNA
1,RANS,0.96
2,RANP,≤ 0.2
3,RADS,0.966
4,RADH,≤ 0.2
5,YHVS,≤ 0.2
6,SKAT,≤ 0.2
7,RCTR,≤ 0.2
8,DCPY,≤ 0.2
9,CRRI,≤ 0.2
10,RSQK,≤ 0.2
11,REQT,≤ 0.2
12,RCQT,0.936
13,RPQT,≤ 0.2
14,RDQT,≤ 0.2
15,RSQT,0.874
16,MKGT,≤ 0.2
17,PHAA,≤ 0.2
18,CNAG,≤ 0.2
19,SQES,≤ 0.2
20,CCPY,≤ 0.2
21,RKVY,0.412
22,RKVF,≤ 0.2
23,RKVG,0.942
24,RKKD,≤ 0.2
25,RKKP,≤ 0.2

row,Variant,one-hybrid fitness for binding parS DNA
1,RKKG,0.802
2,NRVQ,≤ 0.2
3,PLNP,≤ 0.2
4,RHQP,≤ 0.2
5,RSQC,0.958
6,RIQC,1
7,RHQC,0.951
8,RKQY,0.4
9,RHQD,≤ 0.2
10,REQC,≤ 0.2
11,RIQQ,≤ 0.2
12,RIQY,0.442
13,RSQQ,≤ 0.2
14,RKQC,0.825
15,RKQQ,≤ 0.2
16,VCLS,≤ 0.2
17,NNQG,≤ 0.2
18,QKHV,≤ 0.2
19,RRQC,0.63
20,NRQC,≤ 0.2
21,RMQC,1.02
22,RMQL,≤ 0.2
23,RRQR,≤ 0.2
24,RMQF,≤ 0.2
25,RLQY,0.495

row,Variant,one-hybrid fitness for binding parS DNA
1,RCQC,0.994
2,RPQC,≤ 0.2
3,RDQC,≤ 0.2
4,RLQQ,≤ 0.2
5,RLQC,0.998
6,NGPC,≤ 0.2
7,QQNS,≤ 0.2
8,IKKF,≤ 0.2
9,DIKG,≤ 0.2
10,YPGG,≤ 0.2
11,FNTL,≤ 0.2
12,LPNG,≤ 0.2
13,RCRA,0.796
14,RCDA,0.567
15,RGNA,0.394
16,RCNA,0.719
17,RENA,≤ 0.2
18,RSNA,0.596
19,RPNA,≤ 0.2
20,RWNA,0.425
21,RPRA,≤ 0.2
22,RWDA,0.29
23,RPDA,≤ 0.2
24,RWRA,0.474
25,YTPK,≤ 0.2

row,Variant,one-hybrid fitness for binding parS DNA
1,NRGR,≤ 0.2
2,WRHM,≤ 0.2
3,TEAW,≤ 0.2
4,HGTW,≤ 0.2
5,PNLY,≤ 0.2
6,DLLY,≤ 0.2
7,RDDA,≤ 0.2
8,RGYA,0.225
9,KFNA,≤ 0.2
10,RFNA,0.57
11,RFDA,0.46
12,RDRA,≤ 0.2
13,RSRA,0.605
14,RCYH,0.301
15,REDA,≤ 0.2
16,RCYA,0.619
17,RSDA,0.515
18,RGRA,0.496
19,CFAA,≤ 0.2
20,RNLW,≤ 0.2
21,NVSV,≤ 0.2
22,DDCG,≤ 0.2
23,KMYG,≤ 0.2
24,QRCI,≤ 0.2
25,APES,≤ 0.2

row,Variant,one-hybrid fitness for binding parS DNA
1,SERT,≤ 0.2
2,LITT,≤ 0.2
3,MNRC,≤ 0.2
4,DIAI,≤ 0.2
5,ACMT,≤ 0.2
6,YQQG,≤ 0.2
7,RSYA,0.602
8,DSYA,≤ 0.2
9,RSPA,≤ 0.2
10,RHVS,0.927
11,RHKP,≤ 0.2
12,RHVD,≤ 0.2
13,RHKN,0.365
14,RHKS,0.777
15,RHVN,0.302
16,KQDV,≤ 0.2
17,HTPC,≤ 0.2
18,AALR,≤ 0.2
19,WLII,≤ 0.2
20,YSML,≤ 0.2
21,RMKM,0.391
22,RMKD,≤ 0.2
23,RMVF,0.259
24,RMKT,0.764
25,RMVR,≤ 0.2

row,Variant,one-hybrid fitness for binding parS DNA
1,RMVT,0.875
2,TDKS,≤ 0.2
3,CMDR,≤ 0.2
4,TNLK,≤ 0.2
5,RLPN,0.225
6,RLIS,1
7,RLPD,≤ 0.2
8,RLIN,0.38
9,RLPS,0.86
10,RLIP,≤ 0.2
11,IHED,≤ 0.2
12,PMWM,≤ 0.2
13,NFVG,≤ 0.2
14,RFVG,0.77
15,NFKG,≤ 0.2
16,RFVN,0.26
17,RFKD,≤ 0.2
18,RFKG,0.988
19,LLAH,≤ 0.2
20,KLSS,≤ 0.2
